Measured values taken from PubChem BioAssay (Tox21).
Values without a mark were called inactive. Records with an inconclusive call do not appear. Entries that show only a call come without a potency. Active and inactive are the calls of the source. Unless noted, the call rests on the fitted dose curve; in most records, active means well fitted curve in the direction sought with a large enough effect in the repeat runs; inconclusive means weak or mixed curves; inactive means no such curve, though single readings can be large; an effect the other way counts as inactive or inconclusive.

How the values were obtained:
[1] = Caspase-3/7 induction in HepG2 cells by small molecules, qHTS assay (AID 1346978); further: nearly all actives have a fitted effect of over 15% in size; further: potency means the concentration at half of the fitted maximal effect
Method in brief: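 Wild-type HepG2 cells (2,000/well) were settled 5 h at 37 C, 5% CO2, then exposed to compounds in DMSO for 17 h. Caspase-3/7 activity was read by luminescence 30 min after adding Caspase-Glo 3/7 reagent at room temperature.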

[2] = molecular target: Acetylcholinesterase (Homo sapiens) (UniProt P22303); test: Acetylcholinesterase (AChE) small molecule antagonists: enzyme-based qHTS assay with human liver microsomes (AID 1347399; calls by dose curve; further: nearly all actives have a fitted effect of over 60% in size); conditions: Potency: qHTS inhibition; outcome: qHTS inhibition
Method in brief: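 Recombinant human AChE (50 mU/mL in the enzyme mix) and human liver microsomes (0.25 mg/mL final) were preincubated with compound and NADPH (0.25 mg/mL final) for 30 min at 37 C. Acetylthiocholine/DTNB was then added; thiocholine was read colorimetrically after 10 min at room temperature.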

[3] = molecular target: Androgen receptor (Homo sapiens) (UniProt P10275); test: qHTS assay to identify small molecule agonists of the androgen receptor (AR) signaling pathway in the presence of an antagonist (AID 1259381; calls by dose curve; further: nearly all actives have a fitted effect of over 15% in size)
Method in brief: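 Here, 15-concentration compound series were pin-transferred onto MDA-kb2 MMTV-luciferase cells already dosed with nilutamide (3.0uM final). After 16hr at 37C, ONE-Glo was added and luminescence read 30min later at room temperature.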

[4] = molecular target: Glucocorticoid receptor (Homo sapiens) (UniProt P04150); test: qHTS assay to identify small molecule agonists of the glucocorticoid receptor (GR) signaling pathway (AID 720691; active means well fitted activation curve with a large enough effect in the signal ratio in the repeat runs, not every such curve was filed as active; the % refers to the signal ratio)
Method in brief: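 Beta-lactamase reporter activity, read as fluorescence intensity, was measured in GR-bla HeLa cells exposed to compounds for 18 h at 37 C and then loaded with LiveBLAzer B/G FRET substrate for 2 h at room temperature.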

[5] = molecular target: Nuclear receptor subfamily 1 group I member 2 (Rattus norvegicus) (UniProt Q9R1A7); test: Rat pregnane X receptor (rPXR) activation by small molecules, qHTS assay (AID 1346983); conditions: rPXR luciferase reporter cells, One-Glo luminescence, 24 h; max activation: active compounds read high; further: nearly all actives have a fitted effect of over 20% in size
Method in brief: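 Cell-based rPXR luciferase reporter assay, 2,000 cells per well, rested 5hr at 37 C before compound addition in DMSO, then 24 hr at 37 C. One-Glo reagent was added and luminescence read after 30 min at room temperature.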

[6] = molecular target: Nuclear receptor subfamily 1 group I member 2 (Homo sapiens) (UniProt O75469); test: Human pregnane X receptor (PXR) activation by small molecules, qHTS assay (AID 1346985); further: nearly all actives have a fitted effect of over 40% in size; further: potency means the concentration at half of the fitted maximal effect
Method in brief: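 DPX-2 cells (HepG2 co-transfected with a PXR response element and a CYP3A4-promoter luciferase construct) were seeded at 2,000 per well, rested 5 hr at 37C, then exposed to DMSO-dissolved compounds for 24 hr. Activation was read as luciferase luminescence.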

[7] = qHTS assay for small molecule disruptors of the mitochondrial membrane potential (AID 720635); further: potency means the concentration at half of the fitted maximal effect
Method in brief: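 HepG2 cells (2,000/well) attached overnight at 37C, then took compound for 1 hr at 37C, 5% CO2. Mito-MPS dye was added for 30 min; fluorescence was read at 490/535 nm (monomers) and 540/590 nm (aggregates).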

[8] = molecular target: Glucocorticoid receptor (Homo sapiens) (UniProt P04150); test: qHTS assay to identify small molecule antagonists of the glucocorticoid receptor (GR) signaling pathway (AID 720692; active means well fitted inhibition curve with a large enough effect in the signal ratio in the repeat runs, not every such curve was filed as active; the % refers to the signal ratio)
Method in brief: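 Fluorescence from cleaved LiveBLAzer B/G FRET substrate reports GRE-driven beta-lactamase in HeLa cells; compounds are tested against 5 nM dexamethasone (final) over 18 h at 37 C, substrate incubation 2 h at room temperature.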

[9] = molecular target: Estrogen receptor (Homo sapiens) (UniProt P03372); test: qHTS assay to identify small molecule antagonists of the estrogen receptor alpha (ER-alpha) signaling pathway (AID 743069; active means well fitted curve in the direction sought with a large enough effect in the signal ratio in the repeat runs, not every such curve was filed as active; the % refers to the signal ratio)
Method in brief: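 HEK293 cells stably carrying an ER-alpha-UAS-bla beta-lactamase reporter were pre-cultured overnight in 2% charcoal-stripped FBS medium. Test compounds in DMSO were added together with 17beta-estradiol for 18 hr at 37C. Read-out was fluorescence after 2 hr with LiveBLAzer B/G FRET substrate at room temperature.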

[10] = molecular target: Peroxisome proliferator-activated receptor delta (Homo sapiens) (UniProt Q03181); test: qHTS assay to identify small molecule antagonists of the peroxisome proliferator-activated receptor delta (PPARd) signaling pathway (AID 743215; active means well fitted inhibition curve with a large enough effect in the signal ratio in the repeat runs, not every such curve was filed as active; the % refers to the signal ratio;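 further: cells stimulated with agonist L165041 at 300 nM final during compound exposure; series mostly up to about 62 µM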)
Method in brief: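 Antagonist-mode beta-lactamase reporter screen: HEK293H cells with UAS-bla under PPARd control, stimulated by 300 nM L165041 (final) alongside test compound for 17 h at 37 C, then FRET fluorescence after 2 h substrate incubation.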

[11] = molecular target: Androgen receptor (Homo sapiens) (UniProt P10275); test: qHTS assay to identify small molecule antagonists of the androgen receptor (AR) signaling pathway (AID 743035; active means well fitted inhibition curve with a large enough effect in the signal ratio in the repeat runs, not every such curve was filed as active; the % refers to the signal ratio; further: potency means the concentration at half of the fitted maximal effect)
Method in brief: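 Cell line: GeneBLAzer AR-UAS-bla GripTite (HEK293). Stimulus: R1881 added after compound. Exposure: 16 h, 37C, 5% CO2. Readout: LiveBLAzer B/G FRET fluorescence after 2 h at room temperature.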

[12] = molecular target: Androgen receptor (Homo sapiens) (UniProt P10275); test: qHTS assay to identify small molecule agonists of the androgen receptor (AR) signaling pathway using the MDA cell line (AID 743040; further: nearly all actives have a fitted effect of over 20% in size; further: potency means the concentration at half of the fitted maximal effect)
Method in brief: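 MDA-kb2 breast carcinoma cells stably carrying an MMTV-driven luciferase reporter (AR- and GR-responsive) were seeded and held 5 h at 37C, 0% CO2, then exposed to compounds in DMSO for 16 h. Luminescence was read 30 min after ONE-Glo addition.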

[13] = qHTS assay to identify small molecule phospholipidosis (PLD) inducers (AID 1259344; active means well fitted curve in the direction sought with a large enough effect; an effect the other way counts as inactive or inconclusive)
Method in brief: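 HepG2 cells on collagen I, attached 4 h at 37 C, were co-treated with compound and LipidTOX Red dye for 24 h at 37 C, then fixed with paraformaldehyde plus Hoechst 33342 and imaged by high-content microscopy for phospholipid accumulation.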

[14] = molecular target: Androgen receptor (Homo sapiens) (UniProt P10275); test: qHTS assay to identify small molecule agonists of the androgen receptor (AR) signaling pathway (AID 743036; active means well fitted activation curve with a large enough effect in the signal ratio in the repeat runs, with a control signal flat, not every such curve was filed as active; the % refers to the signal ratio; further: potency means the concentration at half of the fitted maximal effect)
Method in brief: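 Quantitative HTS of the Tox21 10K library in HEK293 cells bearing a stably integrated UAS-controlled beta-lactamase reporter. Compound exposure lasted 16 h at 37C. Reporter activity was detected by FRET substrate fluorescence after 2 h at room temperature.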

[15] = molecular target: Androgen receptor (Homo sapiens) (UniProt P10275); test: qHTS assay to identify small molecule antagonists of the androgen receptor (AR) signaling pathway using the MDA cell line (AID 743042; further: nearly all actives have a fitted effect of over 55% in size)
Method in brief: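 MDA-kb2 cells (human breast carcinoma, stably carrying an MMTV-luciferase reporter responsive to AR and GR) were plated at 3,000 cells/well and preincubated 5 hr at 37C, then given compound plus R1881 agonist for 16 h. ONE-Glo luminescence was read.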

Estrogen receptor (Homo sapiens), sequence (P03372 whole entry, looked up): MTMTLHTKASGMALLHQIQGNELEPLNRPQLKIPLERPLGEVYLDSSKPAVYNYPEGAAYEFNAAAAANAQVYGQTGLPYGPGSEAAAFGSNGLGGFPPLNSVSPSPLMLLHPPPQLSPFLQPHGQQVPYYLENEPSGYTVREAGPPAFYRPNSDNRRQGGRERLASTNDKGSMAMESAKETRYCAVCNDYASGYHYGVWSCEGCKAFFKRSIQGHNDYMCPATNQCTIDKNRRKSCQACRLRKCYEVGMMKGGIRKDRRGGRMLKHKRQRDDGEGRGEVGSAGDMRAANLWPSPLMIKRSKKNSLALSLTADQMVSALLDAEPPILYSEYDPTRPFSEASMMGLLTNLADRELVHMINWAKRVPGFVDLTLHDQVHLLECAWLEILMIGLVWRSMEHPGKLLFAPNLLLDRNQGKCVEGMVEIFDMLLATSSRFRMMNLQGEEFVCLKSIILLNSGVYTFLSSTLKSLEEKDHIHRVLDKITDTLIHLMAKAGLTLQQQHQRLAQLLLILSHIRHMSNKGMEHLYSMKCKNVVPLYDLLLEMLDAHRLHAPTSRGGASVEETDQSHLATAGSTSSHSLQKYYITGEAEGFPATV
Nuclear receptor subfamily 1 group I member 2 (Rattus norvegicus), sequence (Q9R1A7 whole entry, looked up): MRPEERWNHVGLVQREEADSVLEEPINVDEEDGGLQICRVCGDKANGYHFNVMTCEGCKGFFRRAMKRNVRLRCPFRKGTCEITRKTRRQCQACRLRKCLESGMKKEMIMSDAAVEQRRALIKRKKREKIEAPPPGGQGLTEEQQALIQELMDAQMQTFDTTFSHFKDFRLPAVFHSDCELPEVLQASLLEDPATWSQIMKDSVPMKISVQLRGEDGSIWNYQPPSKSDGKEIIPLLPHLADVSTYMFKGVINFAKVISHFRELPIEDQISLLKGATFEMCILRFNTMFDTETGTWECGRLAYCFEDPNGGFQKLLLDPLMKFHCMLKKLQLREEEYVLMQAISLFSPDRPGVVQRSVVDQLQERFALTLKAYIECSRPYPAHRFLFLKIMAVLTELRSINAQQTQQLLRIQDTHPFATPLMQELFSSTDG
Glucocorticoid receptor (Homo sapiens), sequence (P04150 whole entry, looked up): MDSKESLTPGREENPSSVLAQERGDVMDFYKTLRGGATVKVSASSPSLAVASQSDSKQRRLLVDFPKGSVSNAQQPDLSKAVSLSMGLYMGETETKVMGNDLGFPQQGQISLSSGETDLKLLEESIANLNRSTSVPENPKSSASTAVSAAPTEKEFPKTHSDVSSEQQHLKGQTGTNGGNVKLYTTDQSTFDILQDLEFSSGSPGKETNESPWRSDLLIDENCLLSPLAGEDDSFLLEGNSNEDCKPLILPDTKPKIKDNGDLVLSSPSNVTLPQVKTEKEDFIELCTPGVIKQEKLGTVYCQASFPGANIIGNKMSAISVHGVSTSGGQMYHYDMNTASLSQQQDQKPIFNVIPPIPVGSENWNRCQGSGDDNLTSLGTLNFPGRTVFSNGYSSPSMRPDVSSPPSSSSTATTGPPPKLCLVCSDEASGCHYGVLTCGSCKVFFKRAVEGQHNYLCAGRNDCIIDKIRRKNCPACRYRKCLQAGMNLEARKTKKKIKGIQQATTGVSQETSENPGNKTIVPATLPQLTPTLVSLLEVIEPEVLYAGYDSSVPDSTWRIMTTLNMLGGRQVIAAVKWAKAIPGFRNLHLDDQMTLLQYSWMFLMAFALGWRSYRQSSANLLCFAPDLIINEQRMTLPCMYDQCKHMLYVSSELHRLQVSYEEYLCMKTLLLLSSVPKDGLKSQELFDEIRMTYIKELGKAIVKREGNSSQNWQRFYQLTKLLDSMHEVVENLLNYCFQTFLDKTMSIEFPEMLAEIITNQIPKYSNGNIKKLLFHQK
Acetylcholinesterase (Homo sapiens), sequence (P22303 whole entry, looked up): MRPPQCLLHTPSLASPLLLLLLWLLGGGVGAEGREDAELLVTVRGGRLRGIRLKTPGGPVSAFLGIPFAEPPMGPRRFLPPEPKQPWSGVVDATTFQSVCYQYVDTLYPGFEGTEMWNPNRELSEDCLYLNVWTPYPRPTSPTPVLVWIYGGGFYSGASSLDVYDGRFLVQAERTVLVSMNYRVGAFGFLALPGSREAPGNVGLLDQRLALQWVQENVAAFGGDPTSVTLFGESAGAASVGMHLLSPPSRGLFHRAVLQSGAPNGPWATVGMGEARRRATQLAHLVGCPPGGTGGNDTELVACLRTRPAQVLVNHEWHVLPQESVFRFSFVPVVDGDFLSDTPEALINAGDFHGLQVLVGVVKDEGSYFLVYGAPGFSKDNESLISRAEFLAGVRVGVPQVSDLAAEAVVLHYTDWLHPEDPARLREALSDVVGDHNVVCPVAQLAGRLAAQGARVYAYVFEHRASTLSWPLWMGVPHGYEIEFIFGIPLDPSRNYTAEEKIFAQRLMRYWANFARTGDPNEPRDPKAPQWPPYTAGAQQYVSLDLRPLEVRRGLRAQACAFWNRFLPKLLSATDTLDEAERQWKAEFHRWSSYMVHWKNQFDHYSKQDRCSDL
Androgen receptor (Homo sapiens), sequence (P10275 whole entry, looked up): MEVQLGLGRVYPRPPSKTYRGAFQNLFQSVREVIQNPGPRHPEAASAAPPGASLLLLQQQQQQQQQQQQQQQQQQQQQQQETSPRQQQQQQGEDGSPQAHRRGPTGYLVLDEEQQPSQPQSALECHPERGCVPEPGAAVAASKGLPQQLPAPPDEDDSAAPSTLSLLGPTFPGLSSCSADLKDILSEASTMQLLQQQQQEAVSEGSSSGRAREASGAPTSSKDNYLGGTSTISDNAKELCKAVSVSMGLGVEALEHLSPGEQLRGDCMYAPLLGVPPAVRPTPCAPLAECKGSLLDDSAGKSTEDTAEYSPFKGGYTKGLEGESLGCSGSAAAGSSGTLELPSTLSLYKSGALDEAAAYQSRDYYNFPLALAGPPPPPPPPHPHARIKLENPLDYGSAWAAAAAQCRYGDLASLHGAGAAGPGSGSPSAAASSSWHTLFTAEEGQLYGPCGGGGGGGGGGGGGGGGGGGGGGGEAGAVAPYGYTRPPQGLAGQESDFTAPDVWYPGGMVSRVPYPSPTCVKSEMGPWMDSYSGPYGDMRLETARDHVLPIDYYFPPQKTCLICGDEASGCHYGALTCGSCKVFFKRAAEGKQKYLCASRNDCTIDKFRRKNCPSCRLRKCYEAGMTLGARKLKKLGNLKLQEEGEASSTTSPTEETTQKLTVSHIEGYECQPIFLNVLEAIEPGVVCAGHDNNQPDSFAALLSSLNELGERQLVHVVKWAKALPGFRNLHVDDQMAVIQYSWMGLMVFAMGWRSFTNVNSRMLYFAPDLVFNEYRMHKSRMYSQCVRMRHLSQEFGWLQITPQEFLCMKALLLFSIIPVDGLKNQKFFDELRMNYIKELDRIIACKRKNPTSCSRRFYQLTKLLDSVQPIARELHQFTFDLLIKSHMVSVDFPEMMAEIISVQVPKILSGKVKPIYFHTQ
Peroxisome proliferator-activated receptor delta (Homo sapiens), sequence (Q03181 whole entry, looked up): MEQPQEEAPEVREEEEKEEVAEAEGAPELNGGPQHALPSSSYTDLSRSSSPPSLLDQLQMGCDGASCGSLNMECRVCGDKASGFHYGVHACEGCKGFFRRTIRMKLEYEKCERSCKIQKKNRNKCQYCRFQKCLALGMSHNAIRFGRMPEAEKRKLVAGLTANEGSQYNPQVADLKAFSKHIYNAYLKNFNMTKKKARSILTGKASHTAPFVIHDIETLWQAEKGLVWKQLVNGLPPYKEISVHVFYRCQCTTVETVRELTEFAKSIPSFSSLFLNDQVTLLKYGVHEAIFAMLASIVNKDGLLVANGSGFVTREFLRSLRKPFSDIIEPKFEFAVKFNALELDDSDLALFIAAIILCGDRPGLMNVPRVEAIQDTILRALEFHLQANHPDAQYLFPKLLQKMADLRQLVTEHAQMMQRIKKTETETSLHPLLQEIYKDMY

For `Cc1ccc(C)cc1`, the Potency [1] was “inactive” and the Potency [2] was “inactive”.

In the case of `c1ccc(-c2ccccc2-c2ccccc2)cc1`, the Potency [3] is reported as “inactive” and the Potency [2] is reported as “inactive”.

In the case of `CC(=O)[C@H]1CC[C@H]2[C@@H]3CC[C@@H]4C[C@H](O)CC[C@]4(C)[C@H]3CC[C@]12C`, the Potency [4] is reported as “inactive”, the max activation [5] is reported as 6.21% and the Potency [6] is reported as “inactive”.

With `COc1ccc(C)cc1N` the Potency [1] was “inactive” and the Potency [2] was “inactive”.

In the case of `COc1ccc2c3c1O[C@H]1[C@@H](O)C=C[C@H]4[C@@H](C2)NCC[C@@]341`, the Potency [7] is reported as “inactive”, the Potency [4] is reported as “inactive” and the Potency [8] is reported as “inactive”. For the same compound, the Potency [9] was “inactive”, the max activation [5] was -0.689% and the Potency [6] was “inactive”.

In the case of `Cc1c(N)cccc1N`, the Potency [1] is reported as “inactive” and the Potency [2] is reported as “inactive”.

For `Fc1c(F)c(F)c(Br)c(F)c1F`, the Potency [10] was “inactive”, the Potency [1] was “inactive” and the Potency [2] was “inactive”.

In the case of `Nc1ccccc1[N+](=O)[O-]`, the Potency [1] is reported as “inactive” and the Potency [2] is reported as “inactive”.

With `CNC(=O)Oc1ccc2c(c1)[C@]1(C)CCN(C)[C@@H]1N2C` the Potency [1] was “inactive”.

With `CCCCCc1cc(O)c2c(c1)OC(C)(C)c1ccc(C)cc1-2` the Potency [7] was 1.68 µM (active), the Potency [11] was 16.9 µM (active) and the Potency [12] was “inactive”. For the same compound, the Potency [13] was “inactive”.

In the case of `O=C(Cl)c1cccc(C(=O)Cl)c1`, the Potency [1] is reported as “inactive” and the Potency [2] is reported as “inactive”.

With `COc1ccc(CCN2CCC(Nc3nc4ccccc4n3Cc3ccc(F)cc3)CC2)cc1` the Potency [1] was 26.6 µM (active).

With `Oc1cc(Cl)cc(Cl)c1Cl` the Potency [1] was “inactive” and the Potency [2] was “inactive”.

With `CCC(=O)O[C@@](Cc1ccccc1)(c1ccccc1)[C@@H](C)CN(C)C` the max activation [5] was 0.731% and the Potency [6] was “inactive”.

For `CCN(CC)C(=O)N[C@H]1C[C@@H]2c3cccc4[nH]cc(c34)C[C@H]2N(C)C1`, the Potency [11] was “inactive”, the Potency [14] was “inactive” and the Potency [12] was “inactive”. For the same compound, the Potency [15] was “inactive” and the Potency [6] was 25.1 µM (active).

In the case of `CC(=O)O[C@H]1C[C@H](O[C@H]2[C@@H](O)C[C@H](O[C@H]3[C@@H](O)C[C@H](O[C@H]4CC[C@@]5(C)[C@H](CC[C@@H]6[C@@H]5C[C@@H](O)[C@]5(C)[C@@H](C7=CC(=O)OC7)CC[C@]65O)C4)O[C@@H]3C)O[C@@H]2C)O[C@H](C)[C@H]1O[C@@H]1O[C@H](CO)[C@@H](O)[C@H](O)[C@H]1O`, the Potency [7] is reported as 0.75 µM (active), the Potency [11] is reported as 0.301 µM (active) and the max activation [5] is reported as 4.17%. The Potency [6] was “inactive”.

With `C[C@]12C[C@H]3S[C@H]3C[C@@H]1CC[C@@H]1[C@@H]2CC[C@]2(C)[C@@H](O)CC[C@@H]12` the Potency [4] was “inactive”, the Potency [14] was 0.0032 µM (active) and the Potency [12] was 0.0003 µM (active). The Potency [15] was “inactive” and the Potency [6] was “inactive”.

In the case of `C#CC(C)(O)CC` (stereo not given), the Potency [4] is reported as “inactive”, the Potency [8] is reported as “inactive” and the Potency [9] is reported as “inactive”. For the same compound, the Potency [6] was “inactive”.

With `CCN(CC)CCO[C@H]1CC[C@@]2(C)C(=CC[C@@H]3[C@@H]2CC[C@]2(C)C(=O)CC[C@@H]32)C1` the Potency [7] was “inactive”, the Potency [9] was “inactive” and the max activation [5] was 3.39%.
